Rows were chosen to be rich in hits. Some 1.2% of all compounds tested hit in one or more screens of this group.
Mtb bLac sens – beta-lactam sensitization of Mtb H37Rv | M. tuberculosis H37Rv growth with meropenem, percent inhibition | inhibition, % at 25 µM | 330,000 tested, 0.27% active; call rule not given here;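 note: growth measured after seven days incubation then overnight dye step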
CCHF vOTU inh-1 – blocks the CCHF virus ovarian tumor domain protease; CCHFV vOTU protease, Pep-AMC fluorescence; inhibition, % at 11.5 µM; 370,000 tested, 0.55% active
RecA splice inh – inhibitors of M. tuberculosis RecA intein splicing | 290,000 tested, 0.75% active | inhibition, % (no concentration beside the values) | cell-free RecA intein splicing, fluorescence | P9WHJ3; in the data active = inhibition above about 30%; inconclusive = no clear call, values can overlap the other calls
Target sequence (P9WHJ3 whole entry, looked up, canonical isoform): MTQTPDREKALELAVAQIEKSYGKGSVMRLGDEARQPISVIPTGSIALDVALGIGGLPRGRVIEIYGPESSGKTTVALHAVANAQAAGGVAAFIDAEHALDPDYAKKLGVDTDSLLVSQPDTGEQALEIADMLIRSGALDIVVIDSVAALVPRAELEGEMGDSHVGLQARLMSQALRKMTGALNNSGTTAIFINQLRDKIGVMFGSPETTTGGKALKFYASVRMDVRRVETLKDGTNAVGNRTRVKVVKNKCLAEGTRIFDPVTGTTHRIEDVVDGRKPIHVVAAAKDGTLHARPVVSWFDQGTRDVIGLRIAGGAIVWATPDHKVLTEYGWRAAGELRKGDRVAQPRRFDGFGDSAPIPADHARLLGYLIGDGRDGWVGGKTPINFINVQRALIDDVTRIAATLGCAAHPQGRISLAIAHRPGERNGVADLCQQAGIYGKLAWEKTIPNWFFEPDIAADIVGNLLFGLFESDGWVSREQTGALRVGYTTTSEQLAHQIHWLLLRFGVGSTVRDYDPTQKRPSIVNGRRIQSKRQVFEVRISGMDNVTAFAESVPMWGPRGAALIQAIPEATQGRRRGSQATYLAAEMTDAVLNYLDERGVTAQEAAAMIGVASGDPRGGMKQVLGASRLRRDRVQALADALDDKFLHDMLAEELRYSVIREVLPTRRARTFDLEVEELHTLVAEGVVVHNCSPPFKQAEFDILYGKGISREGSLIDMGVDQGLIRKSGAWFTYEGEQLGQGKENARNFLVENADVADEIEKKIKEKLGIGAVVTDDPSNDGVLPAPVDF
Rv3671c protease – Rv3671c (M. tuberculosis) protease inhibition; inhibition, % at 5.96 µM; 320,000 tested, 0.048% active; in the data active = inhibition above about 38%;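 note: extracellular domain of Rv3671c used as enzyme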
UGM FP inh – blocks M. tuberculosis UGM enzyme. P9WIQ1. purified UGM, fluorescence polarization probe displacement. inhibition, % at 10 µM. 320,000 tested, 0.06% active. AID 504406; in the data active = inhibition above about 10%, passing the limit was not always enough; inconclusive = no clear call, values can overlap the other calls
Rv3671c confirm – confirmation of M. tuberculosis Rv3671c protease inhibitors; shares compounds with Rv3671c protease; inhibition, % at 5.96 µM; 140 tested, 40% active; in the data active = inhibition above about 38%
DNA intercalat – counter-screen: DNA intercalators; 35 tested, 60% active; AID 463198; acridine orange-DNA binding, fluorescence polarization; AC50, µM; shares compounds with UGM FP inh;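 active = fitted AC50 no greater than ten times the top concentration tested, cut at about 17 µM in these data; inconclusive = flat fit with 30 to 70% signal change, or an unreliable fit; inactive = AC50 beyond ten times the top concentration tested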
CCHF vOTU inh-2 – confirmation of CCHF virus vOTU protease inhibitors; shares compounds with CCHF vOTU inh-1; Recombinant CCHFV vOTU, Pep-AMC fluorescence; inhibition, % at 11.5 µM; 1,900 tested, 17% active; AID 686976
A number is an active result. Cut-off read from the data, not from the text of the source, unless noted: active = inhibition above about 30%; inactive = the rest.

Results for CC(C)NC(=O)N[C@H]1C[C@@H]2O[C@H](CO)CC[C@@H]2O[C@@H]1CCc1ccc(-c2ccc(F)cc2)cc1 ?
CCHF vOTU inh-1: inactive

How did Cc1ccc(C(=O)c2c(C)oc3c2C(=O)C(=O)c2ccccc2-3)cc1 do in these assays?
Mtb bLac sens: inactive; RecA splice inh: inactive; Rv3671c protease: inactive; UGM FP inh: inactive

What do the screens show for `O=C(NC(=S)NNC(=O)c1ccccc1O)c1cccnc1`?
Mtb bLac sens: inactive; CCHF vOTU inh-1: inactive; RecA splice inh: inactive; Rv3671c protease: 47; UGM FP inh: inactive; Rv3671c confirm: 44

What do the screens show for `O=C1c2ccccc2-c2onc3ccc(NCCCn4ccnc4)c1c23`?
Mtb bLac sens: inactive; RecA splice inh: inactive; Rv3671c protease: 131; UGM FP inh: 83; Rv3671c confirm: 135; DNA intercalat: 2.5

What do the screens show for `COc1cccc2c1C(=O)c1c(O)c3c(c(O)c1C2=O)CC(O)(C(=O)CO)CC3OC1CC(N)C(O)C(C)O1` (stereo unspecified)?
DNA intercalat: 6.8

How did CNc1ccc2c3c(cccc13)C(=O)N(C)C2=O do in these assays?
Mtb bLac sens: inactive; CCHF vOTU inh-1: inactive; RecA splice inh: inactive; Rv3671c protease: 77; UGM FP inh: inconclusive; Rv3671c confirm: 69

How did CC1(Cc2ccc3ccccc3n2)C(=O)Nc2ccc(OC(F)(F)F)cc21 (stereo unspecified) do in these assays?
CCHF vOTU inh-1: inactive

How did COc1ccc(C(C(=O)NC2CCCCC2)N(C(=O)CCl)c2ccc(OC)cc2)cc1 (stereo unspecified) do in these assays?
Mtb bLac sens: inactive; RecA splice inh: inactive; Rv3671c protease: inactive; UGM FP inh: inactive

How did CN(C)/C=C1\C=C2C(=O)c3ccccc3N2C1=O do in these assays?
Mtb bLac sens: inactive; CCHF vOTU inh-1: inactive; RecA splice inh: inactive; Rv3671c protease: inactive; UGM FP inh: 103; DNA intercalat: 0.46

What do the screens show for `Cc1sc(-c2ccccn2)nc1OC(=O)c1ccc(Cl)cc1`?
Mtb bLac sens: inactive; CCHF vOTU inh-1: inactive; RecA splice inh: inactive; Rv3671c protease: inactive; UGM FP inh: inactive

How did O=S1(=O)CC2c3ccccc3CN2CN1Cc1ccc(F)cc1 (stereo unspecified) do in these assays?
CCHF vOTU inh-1: inactive

Results for COCCCNc1c2c3c(cccc3[nH]c1=O)C(=O)c1ccccc1-2 ?
Mtb bLac sens: inactive; CCHF vOTU inh-1: 32; Rv3671c protease: 137; UGM FP inh: 102; Rv3671c confirm: 145; CCHF vOTU inh-2: inactive

Results for O=C(NCc1ccc(OC(F)(F)F)cc1)C1CC(c2ccccc2[N+](=O)[O-])=NO1 (stereo unspecified) ?
Mtb bLac sens: inactive; CCHF vOTU inh-1: inactive; RecA splice inh: inactive; Rv3671c protease: inactive; UGM FP inh: inactive

How did CCC1=NN2C(=N)/C(=C\c3cccn3-c3c(C)cccc3C)C(=O)N=C2S1 do in these assays?
Mtb bLac sens: inactive; CCHF vOTU inh-1: inactive; RecA splice inh: inactive; Rv3671c protease: inactive; UGM FP inh: inactive

Results for COC(=O)C[C@H]1CC[C@H]2[C@H](COc3ccc(NS(=O)(=O)c4cccc(F)c4)cc3C(=O)N2C)O1 ?
CCHF vOTU inh-1: inactive

Results for Cc1ccc2nc(-c3ccc(CN4CCC5(CC4)CNc4ccccc45)cc3)c(-c3ccccc3)nc2c1 ?
CCHF vOTU inh-1: inactive

How did Cc1cc(Nc2cccc([N+](=O)[O-])c2)c2cccc(C)c2n1 do in these assays?
Mtb bLac sens: inactive; CCHF vOTU inh-1: inactive; Rv3671c protease: inactive; UGM FP inh: inactive

What do the screens show for `NNC(=O)c1cc2ccccc2cc1O`?
Mtb bLac sens: inactive; CCHF vOTU inh-1: inactive; RecA splice inh: inactive; Rv3671c protease: 37; UGM FP inh: inactive; Rv3671c confirm: inactive

How did O=C(N/N=C/c1cc([N+](=O)[O-])ccc1O)NC12CC3CC(CC(C3)C1)C2 do in these assays?
Mtb bLac sens: inactive; CCHF vOTU inh-1: inactive; RecA splice inh: inactive; Rv3671c protease: 52; UGM FP inh: inactive; Rv3671c confirm: inactive

What do the screens show for `O=[N+]([O-])c1cc(Cl)cc(/C=N/NC(=S)Nc2ccc(S(=O)(=O)N3CCOCC3)cc2)c1O`?
Mtb bLac sens: inactive; CCHF vOTU inh-1: 39; Rv3671c protease: 58; UGM FP inh: inactive; Rv3671c confirm: inactive; CCHF vOTU inh-2: inactive

What do the screens show for `COc1cc(C=NNc2ccc(S(=O)(=O)Nc3ccccc3C(=O)O)cc2[N+](=O)[O-])ccc1O`?
Mtb bLac sens: inactive; CCHF vOTU inh-1: inactive; Rv3671c protease: 47; UGM FP inh: inactive; Rv3671c confirm: 42

Results for CC(C)CN1CN2Cc3cc(F)ccc3C2CS1(=O)=O (stereo unspecified) ?
CCHF vOTU inh-1: inactive

Results for Cc1cc(C)c2nc(C(F)(F)F)nc(NCCCN3CCCC3=O)c2c1 ?
Mtb bLac sens: inactive; CCHF vOTU inh-1: inactive; RecA splice inh: inactive; Rv3671c protease: inactive; UGM FP inh: inactive; DNA intercalat: inactive

Results for CCOC(=O)CSc1nc2cccnc2n1-c1ccc(F)cc1 ?
Mtb bLac sens: inactive; CCHF vOTU inh-1: inactive; RecA splice inh: inactive; Rv3671c protease: inactive; UGM FP inh: inactive

Results for CCOc1ccc(C(CC(=O)O)NC(=O)C2c3ccccc3Oc3ccccc32)cc1 (stereo unspecified) ?
Mtb bLac sens: inactive; CCHF vOTU inh-1: inactive; RecA splice inh: inactive; Rv3671c protease: inactive; UGM FP inh: inactive

What do the screens show for `Nc1ccc2ccccc2c1`?
CCHF vOTU inh-1: inactive

Results for O=C(O)c1cc2c([nH]c1=O)CCCC2 ?
Mtb bLac sens: inactive; CCHF vOTU inh-1: inactive; RecA splice inh: inactive; Rv3671c protease: inactive; UGM FP inh: inactive

How did Cc1sc(-c2ccncc2)nc1OC(=O)c1ccccc1 do in these assays?
Mtb bLac sens: inactive; CCHF vOTU inh-1: inactive; RecA splice inh: inactive; Rv3671c protease: 44; UGM FP inh: inactive; Rv3671c confirm: 61

How did COCC(=O)N[C@@H]1C[C@@H]2O[C@H](CO)CC[C@@H]2O[C@@H]1CCc1ccc(-c2ccccc2)cc1 do in these assays?
CCHF vOTU inh-1: inactive

Results for CCN1/C(=C/C=C/c2oc3ccc(-c4ccccc4)cc3[n+]2CC)Oc2ccc(-c3ccccc3)cc21 ?
Mtb bLac sens: inactive; CCHF vOTU inh-1: 37; RecA splice inh: inactive; Rv3671c protease: 60; UGM FP inh: inconclusive; Rv3671c confirm: inactive; CCHF vOTU inh-2: inactive

Results for CC(=O)Nc1cccc(N)c1 ?
Mtb bLac sens: inactive; CCHF vOTU inh-1: inactive; Rv3671c protease: inactive; UGM FP inh: inactive; DNA intercalat: inactive

What do the screens show for `C/C=C/c1ccc2c(c1)O[C@@H](CN(C)C(=O)Nc1cc(F)ccc1F)[C@H](C)CN([C@@H](C)CO)S2(=O)=O`?
DNA intercalat: inactive

Results for Cc1ccc(OCCn2cc(/C=N/NC(=O)c3ccncc3)c3ccccc32)cc1 ?
Mtb bLac sens: inactive; CCHF vOTU inh-1: inactive; RecA splice inh: inactive; Rv3671c protease: 40; UGM FP inh: inactive; Rv3671c confirm: inactive

How did CC(C)CSC1=NSC2=NC(=O)/C(=C\c3coc4ccccc4c3=O)C(=N)N12 do in these assays?
Mtb bLac sens: inactive; CCHF vOTU inh-1: inactive; RecA splice inh: inactive; Rv3671c protease: inactive; UGM FP inh: inactive; DNA intercalat: 17

How did CCCCN(C)C(=O)c1oc(=O)c2ccccc2c1-c1ccc(C)cc1 do in these assays?
CCHF vOTU inh-1: inactive
